High-throughput results: PubChem BioAssay, Johns Hopkins Ion Channel Center
Hits are enriched below; roughly 1.6% of the tested compounds scored in any of these assays.
KCNQ2 block – blocks the rat KCNQ2 potassium channel | CHO-K1 KCNQ2, FluxOR thallium flux, 20 min; hits give low values | 310,000 compounds, 1.1% hits | B-score at 10 µM | O88943 | AID 2156;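 active means fluorescence ratio B-score at most minus 3 library SDs, with starting brightness B-score within 2 library SDs, cut at about -5.5 in these data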
KCNQ2 pot – KCNQ2 (rat) channel potentiation. O88943. CHO-K1 KCNQ2, FluxOR thallium flux fluorescence; hits give high values. B-score at 10 µM. 310,000 compounds, 0.54% hits. AID 2239;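 active means fluorescence ratio B-score at least 3 SD of library B-scores, with initial fluorescence B-score within 3 of them, cut at about 5.3 in these data; same plate scores as AID 2156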;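 further: B-score of peak minus minimum over baseline fluorescence ratio after K+ and Tl+ stimulus; positive B-score means potentiation of KCNQ2 with more thallium influx and brighter signal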
Kir21 conf inh – confirmation of mouse Kir2.1 potassium channel inhibitors | shares compounds with KCNQ2 pot | Kir2.1-expressing cells, FluxOR thallium flux fluorescence; hits give low values | Tl flux remaining, % of negative control (hits give low values), % at 10 µM | 2,300 compounds, 41% hits | AID 2032;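 active means Primary-screen hit whose thallium flux fell at least 3 control SD below untreated wells in both duplicates, with normal baseline fluorescence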;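 further: 0% = blank wells without stimulus and 100% = stimulated no-compound controls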
Target sequence (P35561 whole entry, looked up): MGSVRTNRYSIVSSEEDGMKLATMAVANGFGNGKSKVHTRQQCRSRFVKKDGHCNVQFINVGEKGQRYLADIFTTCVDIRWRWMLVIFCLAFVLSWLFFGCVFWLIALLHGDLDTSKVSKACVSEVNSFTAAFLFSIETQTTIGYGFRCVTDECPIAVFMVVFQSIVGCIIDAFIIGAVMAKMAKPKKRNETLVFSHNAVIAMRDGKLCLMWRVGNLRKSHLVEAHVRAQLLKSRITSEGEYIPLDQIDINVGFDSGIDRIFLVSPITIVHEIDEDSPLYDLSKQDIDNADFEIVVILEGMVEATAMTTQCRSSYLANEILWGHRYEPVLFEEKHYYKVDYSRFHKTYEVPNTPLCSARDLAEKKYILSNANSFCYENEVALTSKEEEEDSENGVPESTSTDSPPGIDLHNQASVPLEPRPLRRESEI
HEK293 ctr – counter-screen for Kir2.1 inhibitors: effect in parental HEK293 cells. shares compounds with KCNQ2 pot. FluxOR thallium flux fluorescence; 0% = unstimulated blank wells. FluxOR signal as % of negative control (100 = no effect), % at 10 µM. 2,300 compounds, 19% hits;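 active means dye signal at least 3 control SD above or below untreated wells in both duplicates, raw fluorescence within 3, either direction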;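 further: percent is based on the flux ratio of peak minus minimum fluorescence over baseline F0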
CHO-K1 ctr – parental CHO-K1 activity in KCNQ2 potentiator counter-screen; shares compounds with KCNQ2 pot; parental CHO-K1 cells, FluxOR thallium flux fluorescence; zero = vehicle mean+3SD, 100% = vehicle-minus-blank window; activity increase over 3SD of controls, % at 10 µM; 1,200 compounds, 43% hits; AID 2282;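 active means signal rise of at least 3 SD above the untreated control mean, in both duplicate wells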;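 further: counter screen of KCNQ2 potentiator hits so any rise reflects channel-independent effects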
KCNQ1 sel pot – human KCNQ1 counter-target activity of KCNQ2 potentiators; CHO KCNQ1 stable, FluxOR thallium flux fluorescence; beyond 3SD, as % of vehicle-control signal; activation over 3SD threshold, % at 10 µM; 1,200 compounds, 28% hits; AID 2283; shares compounds with KCNQ2 pot;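 active means fluorescence ratio rise of at least 3 SD of vehicle wells above their mean, in both replicate wells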;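 further: 0% = vehicle mean plus 3 SD and 100% = vehicle minus unstimulated blank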
KCNQ2 pot conf – rat KCNQ2 channel potentiator confirmation; AID 2287; potentiation, less the hit threshold, % at 10 µM; CHO-KCNQ2 cells, FluxOR thallium flux fluorescence; shares compounds with KCNQ2 pot; 1,200 compounds, 68% hits;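 active means fluorescence ratio rising 3 SD or more over the vehicle control mean in both replicates, plus primary screen hit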;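 further: peak minus minimum thallium fluorescence divided by baseline after K/Tl stimulus; 0% = vehicle mean plus 3 SD and 100% = vehicle minus unstimulated blank difference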
Kir21 spec – mouse Kir2.1 off-target activity of KCNQ2 potentiators; shares compounds with KCNQ2 pot; HEK293 Kir2.1, FluxOR thallium flux fluorescence; activity over 3SD threshold, % at 10 µM; 1,200 compounds, 2% hits; AID 2345;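 active means fluorescence ratio rise of at least 3 SD above the vehicle-control mean, seen in both replicates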;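 further: 0% = vehicle mean plus 3 SD and 100% = vehicle minus no-stimulus blank window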
KCNQ2 W236L pot – KCNQ2 potentiators acting on retigabine-insensitive rat KCNQ2 W236L mutant. shares compounds with KCNQ2 pot. CHO KCNQ2-W236L, automated patch clamp current. current increase over 3SD of negative controls (%), hits give high values, % at 25 µM. 940 compounds, 10% hits. AID 2558;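 active means current increase at least 3 SD of the untreated controls above them in both duplicate recordings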
Active calls of the source: *; i = inactive; / = no result given.

SMILES	KCNQ2 block	KCNQ2 pot	Kir21 conf inh	HEK293 ctr	others
COc1ccc(NC(=O)CN2CCC(C(=O)c3ccc(F)cc3)CC2)c(OC)c1	i	0.04	/	/
NS(=O)(=O)c1ccc(CCNCc2ccccc2OCc2ccc(Cl)cc2)cc1	i	4.3	44%*	i
O=c1[nH]c(C2CCCN(S(=O)(=O)c3ccccc3)C2)nc2c1nnn2Cc1ccccc1Br (stereo not given)	i	0.07	/	/
O=C(c1ccc(Cl)cc1)C1CCN(Cc2ccccc2)CC1	i	/	20%*	i
CCCn1c(C(CO)Nc2nc(C)cs2)nc2ccccc21 (stereo not given)	i	/	/	/
Cc1ccccc1-c1nc(C#N)c(N2CCCCC2)o1	i	/	/	/
CN(Cc1ccccc1)C(NC(=O)c1ccco1)C(Cl)(Cl)Cl (stereo not given)	i	0.56	/	/
COc1ccc(-c2cnc(SCC(=O)Nc3cc(C)on3)n2Cc2ccco2)cc1	i	/	/	/
O=C(O)COc1ccccc1Cc1ccccc1	i	/	/	/
O=C(NCc1nc2ccccc2[nH]1)c1ccccc1F	i	1.1	/	/
COC(=O)c1ccc(CN2CCCC(CO)(Cc3ccc(F)cc3F)C2)cc1 (stereo not given)	i	/	/	/
C(=N\Nc1nc2ccccc2s1)/c1ccccn1	i	11*	i	i	CHO-K1 ctr=-8;KCNQ1 sel pot=-15;KCNQ2 pot conf=44*;Kir21 spec=-34;KCNQ2 W236L pot=i
CCc1ccc(C(C(=O)NC2CCCC2)N(C(=O)c2csnn2)C2CC2)cc1 (stereo not given)	i	0.06	/	/
CCC(C)NC(=O)CCc1c(C)nc2c(c(C)nn2-c2ccccc2)c1C (stereo not given)	i	1.9	/	/
CCOC(=O)Nc1ccc(N2CCOCC2)c(S(=O)(=O)N2CCOCC2)c1	i	0.66	/	/
COc1ccc(CCN2CC(C(=O)N(C)C3CCOCC3)CCC2=O)cc1 (stereo not given)	i	1.8	/	/
Cc1ccc(NC(=O)NCC2CC2(Cl)Cl)cc1 (stereo not given)	i	10*	i	i	CHO-K1 ctr=22*;KCNQ1 sel pot=-21;KCNQ2 pot conf=-1;Kir21 spec=-31;KCNQ2 W236L pot=i
COc1ccc(-n2cc(-c3ccccc3)c3c(NCCCN4CCOCC4)ncnc32)cc1	i	/	/	/
COc1cc(C(=O)N2CCN(C(=O)c3cc(-c4ccccc4)n[nH]3)CC2)cc(OC)c1OC	i	0.41	/	/
COc1ccc(S(=O)(=O)NNC(=O)C23CC4CC(CC(C4)C2)C3)cc1[N+](=O)[O-]	i	/	/	/
CN(C)c1ccc(Nc2nc(N)c3ccccc3n2)cc1	i	1.5	32%*	i
COc1cc(CCN2C(=O)c3cccc4cccc(c34)C2=O)c(S(=O)(=O)N2CCCCCC2)cc1OC	i	/	/	/
CCSc1nnc2ccc(-c3ccc(C)cc3)nn12	i	0.41	/	/
O=C(Nc1ccccc1)NC1CCCCC1	i	0.04	/	/
O=C(Cn1nnc2c(cnn2-c2ccccc2)c1=O)NCc1cccs1	i	/	/	/
SMILES	KCNQ2 block	KCNQ2 pot	Kir21 conf inh	HEK293 ctr	others
CC(C)(C)OC(=O)NCCCCCc1nnc(SCc2cccc(F)c2)o1	i	/	/	/
CCN(CC)CCCCN1c2ccccc2Sc2ccccc21	i	/	44%*	i
COc1cccc(C(=O)Nc2cc3c(cc2C(C)=O)OCCO3)c1	i	1.6	/	/
CCc1cc(CNC(=O)C2CCC(=O)N(Cc3cccc(F)c3)C2)on1 (stereo not given)	i	0.76	/	/
Cc1cc(C)cc(NCCC#N)c1	i	1.5	/	/
Cc1nc2ccccc2n1Cc1ccccc1	i	/	/	/
S=c1[nH]cnc2sc(-c3ccccc3)cc12	i	24*	i	i	CHO-K1 ctr=-1;KCNQ1 sel pot=-7;KCNQ2 pot conf=70*;Kir21 spec=-15;KCNQ2 W236L pot=i
N#Cc1ccc(CSc2nnc(-c3ccccc3)n2Cc2ccco2)cc1	i	/	/	/
Fc1cccc2sc(Nc3nnc(-c4ccco4)o3)nc12	i	16*	i	310%*	CHO-K1 ctr=130*;KCNQ1 sel pot=-2;KCNQ2 pot conf=45*;Kir21 spec=-35;KCNQ2 W236L pot=i
Cc1cc(N2CCCC2)ccc1NC(=O)COc1cccc(C(F)(F)F)c1	i	6.4*	i	i	CHO-K1 ctr=-11;KCNQ1 sel pot=-12;KCNQ2 pot conf=6.0*;Kir21 spec=-40;KCNQ2 W236L pot=i
O=c1[nH]cc(N=Cc2cc(Cl)cc(Cl)c2O)c(=O)[nH]1	i	8.3*	i	i	CHO-K1 ctr=15*;KCNQ1 sel pot=18*;KCNQ2 pot conf=24*;Kir21 spec=-12;KCNQ2 W236L pot=i
O=C(Nc1ncc2c(n1)-c1ccccc1CC2)c1ccccc1	i	8.5*	i	73%*	CHO-K1 ctr=-6;KCNQ1 sel pot=73*;KCNQ2 pot conf=17*;Kir21 spec=-50;KCNQ2 W236L pot=i
Cc1cc(=O)oc2c(C)c(OC(C)C(=O)Nc3ccc(N4CCC(C)CC4)cc3)ccc12 (stereo not given)	i	/	/	/
O=[N+]([O-])c1ccc(NC(=S)NCc2ccc(F)cc2)cc1	i	21*	/	/	CHO-K1 ctr=-7;KCNQ1 sel pot=11*;KCNQ2 pot conf=42*;Kir21 spec=-51;KCNQ2 W236L pot=i
COC(=O)CSc1[nH]c2ccc(Br)cc2c1[N+](=O)[O-]	i	6.5*	i	i	CHO-K1 ctr=-22;KCNQ1 sel pot=-13;KCNQ2 pot conf=-24;Kir21 spec=-23
CCCCCCn1c(C(C)NC(=O)c2ccco2)nc2ccccc21 (stereo not given)	-6.2*	-6.2	54%*	i
O=S(=O)(NCc1csc(-c2cccnc2)n1)c1ccc(Br)cc1	i	0.45	72%*	i
C/C(=N\NC(=O)CNc1cccc(Cl)c1C)C1CC1	i	0.52	/	/
CCCc1cc(=O)[nH]c(SCC(=O)c2cc(C)n(CC(F)(F)F)c2C)n1	i	6.4*	i	i	CHO-K1 ctr=-13;KCNQ1 sel pot=74*;KCNQ2 pot conf=-16;Kir21 spec=-48
Cn1c(-c2cccc(Br)c2)cnc1NCc1ccccc1O	i	5.6*	75%*	i	CHO-K1 ctr=2.7*;KCNQ1 sel pot=8.7*;KCNQ2 pot conf=-13;Kir21 spec=-59
COc1cc(NC(=O)COc2cc3oc(=O)cc(C)c3cc2Cl)cc(OC)c1OC	i	2.4	/	/
CC(C)c1ccc(-n2c(-c3ccccc3)c[n+]3c2CCc2ccccc2-3)cc1	-7.4*	-7.4	20%*	i
CC(C)=CCc1cc([C@@H]2COc3c(ccc4c3C=CC(C)(C)O4)C2)c(O)cc1O	i	6*	i	i	CHO-K1 ctr=-7;KCNQ1 sel pot=-2;KCNQ2 pot conf=-25;Kir21 spec=-28
CN(C)c1cccc(C(=O)OCC(=O)Nc2ccccc2-c2ccccc2)c1	i	0.47	/	/
Cc1cc(C)n(C(=O)c2cccc(S(=O)(=O)N3CCOCC3)c2)n1	i	/	/	/
Cc1ccc(-c2nc3cnccn3c2Nc2ccc3c(c2)OCO3)cc1	i	/	/	/
